The full list was thinned out, with hits kept by preference.
Vaccinia Venus = vaccinia inhibition (Venus reporter); Potency, µM (titrated, usually from 36.5 µM), for the others: at the top dose activity change, negative = inhibition, actives largely listed as inhibitors; 330,000 compounds, 0.46% hits; Vaccinia virus Venus reporter expression, fluorescence; calls by dose curve; tested in A549 cells; also: potency is read from the fitted curve at half-maximal effect; % is scaled to controls: 0 for no effect and ±100 for the full control effect; nearly all actives have a fitted effect of over 30% in size
Shiga inhibitor = blocks Shiga toxin action in Vero cells; 290,000 compounds, 9.2% hits; inhibition, % at 38.7 µM; AID 2315; Vero cells, Shiga toxin protein synthesis inhibition reporter; in the data active = inhibition mostly above about 28%, no sharp cut-off; inactive = mostly below about 43%; also: 0% is about no effect
Lassa entry inh = inhibitors of Lassa virus binding or cell entry; Lassa virus pseudotype entry inhibition, cell reporter; Potency, µM (series often up to 37.9 µM), without a hit: at the top dose activity change, negative = inhibition, most hits filed as inhibitors; 300,000 compounds, 1.2% hits; AID 540256; calls by dose curve; tested in HEK293 cells; also: potency is read from the fitted curve at half-maximal effect; % is scaled to controls: 0 for no effect and ±100 for the full control effect; nearly all actives have a fitted effect of over 50% in size
CHX counter = counter-screen hit for Shiga toxin inhibitors, cycloheximide; AID 2314; 300,000 compounds, 12% hits; max response, %; cell reporter, cycloheximide protein synthesis inhibition counterscreen; in the data active = max response mostly above about 13%, no sharp cut-off; inactive = mostly below about 14%; also: read at 38.3 µM for the half of the compounds with a filed dose; 0% is about no effect
MARV entry inh = blocks Marburg virus binding to or entry into cells | Marburg virus pseudotyped entry inhibition, cell reporter | 300,000 compounds, 1.8% hits | Potency, µM (doses to about 37.8 µM), inactives show top-dose activity change, negative = inhibition, actives largely listed as inhibitors; calls by dose curve; tested in HEK293 cells; also: potency is read from the fitted curve at half-maximal effect; % is scaled to controls: 0 for no effect and ±100 for the full control effect
Vaccinia mCherry = vaccinia inhibition (mCherry reporter); Vaccinia virus mCherry reporter infection, fluorescence; Potency, µM (highest dose often 36.5 µM), for the others: at the highest dose activity change, negative = inhibition, usual class: inhibitors; 310,000 compounds, 0.63% hits; calls by dose curve; tested in A549 cells; also: potency is read from the fitted curve at half-maximal effect; % is scaled to controls: 0 for no effect and ±100 for the full control effect; nearly all actives have a fitted effect of over 35% in size
Active calls of the source: *; [ ] = dose if it differs, or a comment.

`COc1ccc(N(C)S(=O)(=O)c2ccc(C)cc2)c([N+](=O)[O-])c1` gave Vaccinia Venus -14%, Shiga inhibitor 3, Lassa entry inh 13µM*, CHX counter -11, MARV entry inh 6%[46.1 µM] and Vaccinia mCherry inactive.
For O=C(COC(=O)CCc1c[nH]c2ccccc12)NC1CCS(=O)(=O)C1 (centres undefined) the results were Shiga inhibitor -2, Lassa entry inh 5%, CHX counter 1 and MARV entry inh inconclusive.
Screening Nc1ccccc1C(=O)N/N=C1/C2CN3CCN(C2)CC1(Cc1ccccc1)C3 returned Vaccinia Venus -15%, Shiga inhibitor 29, Lassa entry inh 0%[46.1 µM], CHX counter -6, MARV entry inh 4%[46.1 µM] and Vaccinia mCherry -2%.
Screening COc1ccc(/C=C2\N=C(SC)NC2=O)cc1 returned Vaccinia Venus 0%, Shiga inhibitor 120*, Lassa entry inh -2%, CHX counter 25, MARV entry inh -13% and Vaccinia mCherry -10%.
COc1ccc(C2CC(c3ccccc3O)=NN2c2ccccc2)cc1 (centres undefined) was read as Vaccinia Venus -5%[7.34 µM], Lassa entry inh 5%, MARV entry inh -7%[46.1 µM] and Vaccinia mCherry inconclusive.
O=C(NC1CCCC1)c1ccc(Cl)c(S(=O)(=O)N2CCCCC2)c1 was read as Vaccinia Venus -7%, Shiga inhibitor -4, Lassa entry inh -4%, CHX counter -4, MARV entry inh -5% and Vaccinia mCherry inactive.
Screening CCOC(=O)c1nn(-c2c(C)n(C)n(-c3ccccc3)c2=O)cc1O returned Vaccinia Venus -13%, Shiga inhibitor -17, Lassa entry inh -2%, CHX counter -4 and MARV entry inh 0%.
`COc1ccc(-n2c(C)cc(C3=NNC(=NC4CC4)SC3)c2C)cc1` gave Vaccinia Venus -5%, Shiga inhibitor 85*, Lassa entry inh inconclusive, CHX counter 40*, MARV entry inh inconclusive and Vaccinia mCherry -6%.
`C=CCSc1nnc2c(n1)[nH]c1c(C)cccc12` gave Vaccinia Venus inconclusive, Shiga inhibitor 60*, Lassa entry inh -4%, CHX counter 40*, MARV entry inh inconclusive and Vaccinia mCherry inconclusive.
For COc1ccc(CN2CCCC(C(=O)c3ccc(Cl)cc3)C2)cc1Cn1cccn1 (centres undefined) the results were Vaccinia Venus -21%, Shiga inhibitor -5, Lassa entry inh 10µM*, CHX counter 7, MARV entry inh 2.8µM* and Vaccinia mCherry inactive.
For Cc1ccnc(NC(=S)NC(=O)/C=C/c2ccco2)c1 the results were Vaccinia Venus -23%, Shiga inhibitor 138*, Lassa entry inh -25%, CHX counter 70* and MARV entry inh inconclusive.
O=[N+]([O-])c1cccnc1NCCc1c[nH]c2ccccc12 was read as Shiga inhibitor 68* and CHX counter 31*.
CCC(NC(=O)c1cccc(Cn2cc([N+](=O)[O-])cn2)c1)c1ccc(C(C)C)cc1 (centres undefined) was read as Shiga inhibitor 7, Lassa entry inh -11%, CHX counter 11* and MARV entry inh inconclusive.
Screening COc1ccc(C(=O)c2c(C)oc3ccc(O)cc23)cc1 returned Shiga inhibitor 32* and CHX counter 29*.
`COc1ccc(C(=O)N=c2sccn2C)cc1` gave Vaccinia Venus -8%, Shiga inhibitor 71*, Lassa entry inh -2%[46.1 µM], CHX counter 33*, MARV entry inh inconclusive and Vaccinia mCherry inactive.
For Cc1oc(-c2cccc(NC(=O)c3ccccn3)c2)nc1CNC(=O)c1cc(F)c(F)cc1F the results were Vaccinia Venus -2% and Vaccinia mCherry -18%.
COc1ccc2oc(-c3ccc(NC(=O)c4ccc(N5CCOCC5)c([N+](=O)[O-])c4)cc3)nc2c1 was read as Vaccinia Venus -11%, Shiga inhibitor -3, Lassa entry inh -2%, CHX counter -3, MARV entry inh inconclusive and Vaccinia mCherry inactive.
`CC(=O)c1ccc(NC(=O)C2CCCN(S(=O)(=O)c3cn(C)cn3)C2)cc1` (centres undefined) gave Vaccinia Venus -7%, Lassa entry inh 0%[46.1 µM] and Vaccinia mCherry -13%.
For CC(Cc1ccccc1)C(=O)Nc1ccc(Br)cc1 (centres undefined) the results were Shiga inhibitor 100* and CHX counter 36*.
CC12CCC(/C(=N/O)C1=O)C2(C)C (centres undefined) was read as Shiga inhibitor -6 and CHX counter 6.
For N#C/C(=C\c1ccc(O)cc1)C(=O)NCc1ccccc1 the results were Vaccinia Venus -13%, Shiga inhibitor -5, Lassa entry inh -4%[46.1 µM], CHX counter 2, MARV entry inh -1%[46.1 µM] and Vaccinia mCherry -4%.
Cc1ccc2c(CC(=O)OCC(=O)N(CC(C)C)c3c(N)n(Cc4ccccc4)c(=O)[nH]c3=O)coc2c1 was read as Vaccinia Venus -17%, Lassa entry inh -18%, MARV entry inh -23%[46.1 µM] and Vaccinia mCherry -9%.
Screening CC(=O)Nc1ccc(S(=O)(=O)N/N=C/c2cccnc2)cc1 returned Shiga inhibitor -2 and CHX counter -4.
Screening CCOC(=O)Nc1nnc(/C=C/c2ccc(OC)cc2)s1 returned Vaccinia Venus inconclusive, Shiga inhibitor 3, Lassa entry inh 1%, CHX counter 24*, MARV entry inh 3% and Vaccinia mCherry inconclusive.
Screening O=C(NC1=C(Cl)CCCC1)NC1CCCCC1Cl (centres undefined) returned MARV entry inh 12%[46.1 µM].
Cc1nc(Nc2cccc(F)c2)c2oc3ccccc3c2n1 was read as Vaccinia Venus -13%, Shiga inhibitor 97*, Lassa entry inh -13%[46.1 µM], CHX counter 28*, MARV entry inh -29%[46.1 µM] and Vaccinia mCherry inactive.
`Cn1c(=O)c2c(nc3sccn32)n(C)c1=O` gave Vaccinia Venus -1%, Shiga inhibitor 11, Lassa entry inh 6%, CHX counter 20*, MARV entry inh 29% and Vaccinia mCherry inactive.
NS(=O)(=O)c1ccc(CCNc2ncnc3c2cnn3-c2cccc(Cl)c2)cc1 was read as Vaccinia Venus 2%, Lassa entry inh 8%[46.1 µM] and Vaccinia mCherry -16%.
`CCOC(=O)c1cnc(SCCc2ccccc2)nc1N` gave Shiga inhibitor 97*, Lassa entry inh inconclusive, CHX counter 35* and MARV entry inh 2%.
`CN=C(c1ccco1)n1c(=S)nc(-c2ccco2)n(C)c1=S` gave Vaccinia Venus 13µM*, Shiga inhibitor -5, Lassa entry inh 7%, CHX counter 6, MARV entry inh -2%[46.1 µM] and Vaccinia mCherry inconclusive.
